Reference: PubChem BioAssay AID720707 (National Center for Advancing Translational Sciences (NCATS), 2013)
Screen size: about 360,000 compounds; about 270 (0.075%) were called active. The sample holds actives, similar compounds and a random draw of the others, so the mix is not that of the screen. A number with no mark means an inactive call. Calls come from the whole dose curve; as a rule, active = well fitted activation curve with a large enough effect; inconclusive = small, poorly fitted or top-dose-only effect; inactive = no such curve, though single readings can be large or run the other way.

Target: Rap guanine nucleotide exchange factor 3 (Homo sapiens) (UniProt O95398)
Sequence (O95398 whole entry, looked up): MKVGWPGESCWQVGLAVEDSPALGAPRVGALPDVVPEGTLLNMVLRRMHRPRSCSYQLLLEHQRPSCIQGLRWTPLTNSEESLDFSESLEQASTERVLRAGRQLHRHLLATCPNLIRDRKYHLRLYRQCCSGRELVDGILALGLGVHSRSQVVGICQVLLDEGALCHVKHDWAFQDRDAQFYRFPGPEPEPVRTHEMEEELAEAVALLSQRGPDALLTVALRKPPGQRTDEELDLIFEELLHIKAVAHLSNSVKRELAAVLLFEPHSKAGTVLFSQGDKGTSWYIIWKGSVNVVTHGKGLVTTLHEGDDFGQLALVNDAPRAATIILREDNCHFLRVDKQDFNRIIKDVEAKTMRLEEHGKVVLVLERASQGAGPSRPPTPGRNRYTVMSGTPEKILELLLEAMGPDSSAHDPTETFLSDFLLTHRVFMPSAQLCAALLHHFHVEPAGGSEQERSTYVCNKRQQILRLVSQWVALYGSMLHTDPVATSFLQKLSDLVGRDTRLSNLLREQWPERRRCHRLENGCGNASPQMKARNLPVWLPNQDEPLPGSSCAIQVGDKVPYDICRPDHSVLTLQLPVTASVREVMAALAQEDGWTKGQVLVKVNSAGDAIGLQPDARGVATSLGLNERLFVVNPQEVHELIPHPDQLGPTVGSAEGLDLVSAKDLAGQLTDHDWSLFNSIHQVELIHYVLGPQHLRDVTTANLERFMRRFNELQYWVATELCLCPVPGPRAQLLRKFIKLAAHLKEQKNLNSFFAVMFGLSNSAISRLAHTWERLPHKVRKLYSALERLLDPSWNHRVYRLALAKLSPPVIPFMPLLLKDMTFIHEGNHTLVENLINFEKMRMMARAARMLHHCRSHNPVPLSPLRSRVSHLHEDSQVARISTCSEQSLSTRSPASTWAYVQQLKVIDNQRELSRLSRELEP
Test: qHTS for Agonist of cAMP-regulated guanine nucleotide exchange factor 3 (EPAC1): primary screen; note: nearly all actives have a fitted effect of over 60% in size
Details: biochemical assay; series mostly up to 154 µM; activation: at the top concentration
Text: In multi-cellular eukaryotic organisms, the effects of cAMP are transduced by two ubiquitously-expressed intracellular cAMP receptors, the classic protein kinase A/cAMP-dependent protein kinase (PKA/cAPK) and the more recently discovered exchange protein directly activated by cAMP/cAMP-regulated guanine nucleotide exchange factor (EPAC/cAMP-GEF). Both PKA and EPAC are ubiquitously expressed in all tissues, and an increase in intracellular cAMP levels will lead to the activation of both PKA and EPAC. Therefore, careful dissections of the individual role and relative contribution of EPAC and PKA within the overall cAMP signaling in various model systems are critical for further elucidating the mechanism of cAMP signaling. To date no EPAC-specific antagonists and agonist, as well as isoform-specific agonists have been reported, and developing EPAC-specific pharmacological probes to determine the physiological functions that EPAC play in the overall cAMP-mediated signaling remains a major challenge within the research field. Furthermore, identified regulators of EPAC may lead to new mechanism-based therapeutic strategies specifically targeting the EPAC / cAMP-signaling components as EPAC has been implicated to play important roles in major human pathological conditions such as diabetes, heart disease, and cancer.
This qHTS will be used to screen the Molecular Libraries Small Molecule Repository (MLSMR) as a concentration-titration series using the NCGC unique quantitative screening (qHTS) platform to find activators for EPAC1. In addition, this assay will also be used as a counterscreen for the EPAC2 qHTS. This fluorescent based assay is developed and validated for EPAC1 that measures exchange using EPAC effector Rap1 complex with BODIPY-GDP, a GDP analog with a tethered fluorophores. Activators are identified by monitoring the change in fluorescence signal as the exchanged free BODIPY-GDP has a reduced fluorescence compared to Rap1-bound BODIPY-GDP. Increase in signal (activation) is the desired outcome for the EPAC1 agonist while no activity in this assay is desired for the EPAC2 agonist counterscreen.
[1] de Rooij, J., Zwartkruis, F. J., Verheijen, M. H., Cool, R. H., Nijman, S. M., Wittinghofer, A., and Bos, J.L. (1998) Nature 396, 474-477
NIH Chemical Genomics Center [NCGC]
NIH Molecular Libraries Probe Centers Network [MLPCN]
Assay Submitter (PI): Xiaodong Cheng, The University of Texas Medical Branch
Briefly, three uL of reagents (100 nM EPAC1, 250 nM RAP1B-BODIPY-GDP, 50 uM GDP) were dispensed into a 1536-well Greiner black solid-bottom medium binding assay plate. Controls and test compounds (23 nL) were transferred to the plate via a Kalypsys pin tool equipped with a 1536-pin array. The plates were centrifuged at 1,000 rpm for 15 seconds followed by 5 minute incubation at room temperature. The assay plates were read at 5 minute intervals for 30 minutes in the ViewLux plate reader using 480nm excitation and 540nm emission filters. The results were normalized to the agonist positive control of 6.5 mM cAMP.
Potency is the fitted concentration of half-maximal effect.

SMILES | activation [%] | Potency
O=C(c1ccccc1)N1CCC(CC2CC(c3ccc(Cl)cc3)=NO2)(C(=O)NCC2CCCCC2)CC1 (stereo not drawn) | 5.56 | –
NS(=O)(=O)c1ccc(N=Cc2ccc(Br)s2)cc1 | 5.66 | –
COc1ccc(NC(=O)C2CCC(CNS(=O)(=O)c3csc(C(N)=O)c3)CC2)cc1OC (stereo not drawn) | -7.96 | –
COc1cncc(-c2cnc3sc(NCCc4ccccn4)nn23)c1 | 2.99 | –
CCCCCn1c(SCCC(C)C)nc2c1c(=O)[nH]c(=O)n2C | -27.6 | –
COc1ccc(N2CCN(C(=O)CN3C(=O)COc4ccccc43)CC2)cc1 | 6.42 | –
O=C(NC(=S)Nc1ccc(Br)cc1F)C1CCCCC1 | 7.55 | –
Cc1cccc(CC(=O)N2CCN=C2SCc2ccc([N+](=O)[O-])cc2)c1 | 4.91 | –
CC(=O)N1c2ccc(S(=O)(=O)N3CCCC(C(=O)NCc4ccc(Cl)cc4)C3)cc2CC1C (stereo not drawn) | 2.25 | –
O=C(NCCC1CCCCN1S(=O)(=O)c1ccc(Cl)cc1)C(=O)NCc1ccco1 (stereo not drawn) | – | 50.1 µM (active)
COc1ccc([N+](=O)[O-])cc1NC(=O)C(C)OC(=O)C1c2ccccc2Oc2ccccc21 (stereo not drawn) | 5.45 | –
COc1cccc(C(=O)N2CCC(n3nccc3NC(=O)C3CCOC3)CC2)c1 (stereo not drawn) | 7.16 | –
Cn1c(=O)[nH]c(=O)c2c1nc(N(CCO)Cc1ccccc1)n2Cc1ccccc1Cl | -2.01 | –
Cc1ccccc1N1C(=O)C2ON(c3ccccc3)C(c3ccncc3)C2C1=O (stereo not drawn) | 14.8 | –
CCCCNC(=O)N1CCCC(N(C)CCc2ccc(OC)c(OC)c2)C1 (stereo not drawn) | -9.76 | –
Cc1ccc(S(=O)(=O)N(C)C)cc1NC(=O)C1Cc2ccccc2CN1C(=O)c1ccco1 (stereo not drawn) | -3.3 | –
O=S(=O)(c1ccccc1)c1nc(Cc2ccccc2)oc1N1CCOCC1 | -0.0652 | –
O=C(CSc1nnc2c(n1)[nH]c1ccccc12)NC1CCCCC1 | 5.6 | –
CCCn1c(C)cc(/C=C(\C#N)C(=O)OCC(=O)N(C)c2c(N)n(Cc3ccccc3)c(=O)[nH]c2=O)c1C | 5.74 | –
NC(=O)c1ccsc1NC(=O)COC(=O)COc1ccc(C=O)cc1 | 6.98 | –
O=C(c1ccc(CS(=O)Cc2ccccc2Cl)o1)N1CCN(c2ccccc2)CC1 (stereo not drawn) | 11 | –
Cc1n[nH]c(=O)c2c1nnn2Cc1ccc(F)cc1 | 9.7 | –
O=C(Nc1cc2c3c(c1)CC(=O)N3CCC2)c1ccccc1F | -3.25 | –
Cc1sc2ncn(CC(=O)NCCCC(=O)N(C)Cc3ccccc3)c(=O)c2c1C | -8.88 | –
CN(CC(O)COc1ccc(S(=O)(=O)N2CCOCC2)cc1Cl)C1CCCCC1 (stereo not drawn) | 7.39 | –
Cc1ccc2c(c1)N(CC(=O)N1CCC(O)CC1)C(=O)CO2 | 4.96 | –

SMILES | activation [%] | Potency
Cc1ccc(Cl)cc1NC(=O)COC(=O)CC(C)(C)C | 2.13 | –
CC(=O)Nc1ccc(S(=O)(=O)N(C)CC(=O)NCCC2=CCCCC2)cc1 | -4.75 | –
O=C(COc1ccccc1)N1CCN=C1SCc1cccc(F)c1 | -1.1 | –
O=C1CCC(=O)N1CCOP1(=O)COc2ccccc2OC1 | 6.29 | –
C[C@@H]1CN([C@H](C)CO)C(=O)c2cc(NC(=O)NC3CCCCC3)ccc2O[C@H]1CN(C)S(C)(=O)=O | -3.15 | –
O=S1(=O)N=C(N(CCO)/N=C/c2ccccc2F)c2ccccc21 | 1.16 | –
Cc1ccc(S(=O)(=O)N2CCCCC2)cc1C(=O)N(C)CC(=O)Nc1cccc(F)c1 | -1.63 | –
CC(=O)Nc1ccc(S(=O)(=O)N2CCN(C(=O)c3ccccc3F)CC2)cc1 | 2.19 | –
N#C/C(=C\N1CCOCC1)S(=O)(=O)c1ccc(Cl)cc1 | 4.86 | –
Cc1cccc(OCC(O)Cn2c(N3CCCCC3)nc3c2c(=O)[nH]c(=O)n3C)c1 (stereo not drawn) | -3.51 | –
CCOC(=O)c1cc(-c2ccc(F)cc2)n(CC(=O)NCc2ccccn2)c1C | -10.1 | –
CN1CCN(C2=NCCO2)CC1 | -0.11 | –
CCOC(=O)[C@]12CCCC=C1N(Cc1ccc(Cl)cc1Cl)C(=O)[C@H](CC(=O)N1CCCCC1)C2 | -4.78 | –
Cc1cc(C)n2nc(C(=O)N(C)C(c3ccccc3)c3ccccc3)nc2n1 | -4.38 | –
Cc1ccc(NC(=O)CCC(=O)N2CCC(c3ccccc3)=N2)cc1S(=O)(=O)N1CCCCC1 | 2.62 | –
CC(C)Cc1nnc(NC(=O)CN2C(=O)NC3(CCCCC3)C2=O)s1 | 2.71 | –
O=c1cccc(-c2ccc(Br)cc2)o1 | 1.51 | –
Cc1ccc(Cl)cc1NC(=O)COC(=O)C1CCCCC1 | -2.39 | –
CSc1nnc2c(n1)OC(c1ccsc1)N(C(C)=O)c1ccccc1-2 (stereo not drawn) | -0.63 | –
O=C1CCCN2N=C(SCC(=O)Nc3ccc(Br)cc3)SC2=N1 | 17.5 | –
OCCN1CCOCCOCCN(CCO)CCN(CCO)CC1 | 1.4 | –
CCOc1ccc(S(=O)(=O)N/N=C(\C)c2ccc(Cl)c(Cl)c2Cl)cc1 | -2.38 | –
COc1cc(OC)cc(C(=O)NCC(=O)N2CCCCCCC2)c1 | -5.76 | –
Oc1ccc2ccc3cccc[n+]3c2c1 | – | 89.1 µM (active)
CC(C)Oc1ccc(C(=O)NC(C)(C)CO)cc1 | 8.01 | –
NS(=O)(=O)c1cc(C(=O)OCC(=O)NNC(=O)c2ccccc2)ccc1Cl | 9.9 | –

SMILES | activation [%] | Potency
Cn1c(=O)[nH]c(=O)c2c1[nH]c(=S)n2Cc1ccccc1 | -0.212 | –
O=C(CN1CCc2ccccc2C1)Nc1cccc(S(=O)(=O)N2CCOCC2)c1 | -0.384 | –
COc1ccc(C2NCCCC2c2ccccc2)cc1 (stereo not drawn) | -6.92 | –
O=C(COc1ccc2ccccc2c1)N1CCN(C(=O)c2cccs2)CC1 | -6.98 | –
CC(C)COC(=O)c1ccc(NC(=O)C2C3C=CC(C3)C2C(=O)O)cc1 (stereo not drawn) | 14.5 | –
Cc1ccc(CCNC(=O)C2CCN(S(=O)(=O)N3CCCC3)CC2)cc1 | -0.549 | –
Cc1noc(C)c1CSCC(=O)Nc1ccc(Br)cc1Cl | 0.706 | –
CCc1cccc(CC)c1N1C(=O)CC(Sc2ccccc2N)C1=O (stereo not drawn) | 8.79 | –
CN(CC(=O)Nc1ccccc1[N+](=O)[O-])Cc1ccc(Br)cc1 | -0.157 | –
O=C(O)CCCCCCCCCC[n+]1ccccc1 | 1.29 | –
Cc1ccc2c(CSc3nncs3)cc(=O)oc2c1 | -3.69 | –
COC(=O)[C@@]1(C)[C@H]2C(=O)N(Cc3ccccc3)C(=O)[C@H]2[C@H]2CN=C(SCC3CC3)N21 | -7.77 | –
CCC1CCCCN1C(=S)Nc1ccc(S(=O)(=O)Nc2ncccn2)cc1 (stereo not drawn) | 12.6 | –
CCOC(=O)C1CCCN(C(=O)c2sc3nc(C)nc(N4CCOCC4)c3c2C)C1 (stereo not drawn) | 0.4 | –
O=C(O)C1=NN(c2c(F)c(F)cc(F)c2F)C(=O)CC1 | 10.4 | –
O=C(C1=C(O)C(=O)N(CCOCCO)C1c1ccccn1)c1cccs1 (stereo not drawn) | 1.34 | –
O=C1CCC(C(=O)N2CCN(c3ccccc3Cl)CC2)CN1CC1CCCCC1 (stereo not drawn) | -2.26 | –
CCOc1ccccc1C(=O)NC1CC2CCCC(C1)N2Cc1ccccc1 (stereo not drawn) | -8.13 | –
CC(C)(C)c1ccc(SCCc2ccncc2)cc1 | 2.65 | –
O=C(O)Cc1csc(NC(=O)CSc2nnnn2-c2ccc(O)cc2)n1 | -13.7 | –
CC(=O)c1ccc(N2CCN(S(=O)(=O)c3c(C)[nH]c(=O)[nH]c3=O)CC2)cc1 | 1.54 | –
C=CCN(CC=C)C(=O)COC(=O)c1n[nH]c2ccccc12 | 6.61 | –
Cc1ccc(OCC(=O)Nc2ccccc2Sc2ccc(Cl)cc2)c([N+](=O)[O-])n1 | 21.3 | –
COc1ccc(C)cc1NC(=O)CN1c2cccc3cccc(c23)S1(=O)=O | -4.18 | –
COc1ccc(-c2cc(NC=O)c3ncc(-c4ccccc4)n3c2)cc1OC | 9.19 | –
CNC(=O)C1CC(=O)N(c2ccc(OCC(=O)Nc3ccccc3C)cc2)C1 (stereo not drawn) | 8.26 | –

SMILES | activation [%] | Potency
NC(=O)C1CCN(C(=O)COc2ccc3c4c(c(=O)oc3c2)CCC4)CC1 | 2.5 | –
CCOc1ccc(-c2n[nH]c(=S)n2/N=C/c2cc3c(cc2[N+](=O)[O-])OCO3)cc1 | 13.8 | –
CC(=O)Nc1ccc(NC(=O)CN2C(=O)COc3ccc(S(=O)(=O)N4CCCCC4)cc32)cc1 | 15.4 | –
Cc1cc(OCC(=O)N(C)c2c(N)n(Cc3ccccc3)c(=O)[nH]c2=O)c(C(C)C)cc1Cl | -0.55 | –
CCn1cc(CN2CCN(CC(C)(C)C)C(CCO)C2)c2ccccc21 (stereo not drawn) | -3.98 | –
CCOC(=O)/C(C#N)=C/c1ccc(N2CCN(Cc3ccccc3)CC2)cc1 | – | 89.1 µM (active)
COC(=O)c1ccccc1NC(=O)CSc1nc2c(c(=O)[nH]1)CCC2 | 5.97 | –
COCCn1c(SCC(=O)N2CCCCCC2)nc2c(c1=O)SCC2 | 0.332 | –
Cc1ccccc1-n1cc(CNC(=O)C2CCC(=O)N(C3CC3)C2)cn1 (stereo not drawn) | 3.43 | –
CCN(CC)c1ccc2oc(=O)c(C)nc2c1 | – | 100 µM (active)
CCOC(=O)c1cnn2c(SC)ncnc12 | 8.61 | –
COc1ccc2c3c1O[C@H]1C[C@@H](O)C=C[C@@]31CCN(C)C2 | 5.28 | –
Cc1ccccc1Cn1c2ccccc2c2cnn(CC(=O)NCc3ccco3)c(=O)c21 | -17.4 | –
COC(=O)/C=C(\Oc1ccccc1)C1(O)CCCCC1 | -5.2 | –
COC(=O)c1cc(NC(=O)CN2CCC(C(N)=O)(N3CCCCC3)CC2)cc(C(=O)OC)c1 | 5.47 | –
CC(=O)c1cccc(NC(=O)N2CCCC2C(=O)NCCC(C)C)c1 (stereo not drawn) | 0.342 | –
CC(=O)Oc1ccc(Cn2c(C)c(C(=O)NCc3ccc(C#N)cc3)sc2=O)cc1 | 4.44 | –
Cc1ccsc1C(=O)N[C@@H](C)c1nnc2ccccn12 | 2.04 | –
O=C(Nc1ccccc1Cl)NC1(C(=O)N2CCOCC2)CCCCC1 | 12.8 | –
NC(=O)C1CCN(C(=O)c2ccc(-c3ccccc3)cc2)CC1 | -6.39 | –
COc1ccc(NC(=O)NCCN2CCN(c3ccc(C)cc3)CC2)c(Cl)c1 | -6.15 | –
CCN1C(=NCc2ccc(OC)cc2)N[C@@H](CCc2ccccc2)[C@H](C(=O)NCc2ccc(OC)cc2)[C@H]1C | -8.48 | –
Cc1nn(C)cc1N1C(=O)c2cccc3c(N)ccc(c23)C1=O | – | 89.1 µM (active)
COc1ccccc1N1CCN(S(=O)(=O)CCNC(=O)c2ccc(OC(C)C)cc2)CC1 | 9.05 | –
O=C(C1CCN(c2nnc(-n3cccc3)s2)CC1)N1CCc2ccccc2C1 | -1.95 | –
